Assay results from the supplement of paper PMC10849652.
The full data set covers some 7,900 targets. This sample favours those with a hit. About 0.6% of all pairs of compound and target were hits. Unmarked numbers belong to inactive results.

What was measured:
Assay in all cases: log2 fold change, soluble protein after heating vs DMSO (PISA); higher = thermal stabilisation; K562 cells, 10 uM, 30 min; active = over 0.2 and 3.5 SD of the protein, either way, in both replicates (recomputed)
[1] = compound: COC1=CC=C(C=C1)CN2C=CC3=C2C=C(C=C3)C(=O)NO
How it was run: (§1)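 For each measurement, 10 μM compound was applied for 30 min to K562 cells at 2×10^6 cells/mL. Aliquots were heated for 3 min across 48°C-58°C, pooled, and extracted in PBS with 0.5% NP-40 at 4°C; the supernatant after 21,000xg for 90 min was soluble protein. This was quantified by TMTpro 16plex LC-MS/MS with channel sums equalised, and thermal stability was reported relative to control samples from duplicates, on a log2 fold-change scale.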

[2] = compound: CON(C)C(=O)N1N=C(c2cc(F)ccc2F)S[C@@]1(CCCN)c1ccccc1 [filanesib]
How it was run: as §1

[3] = compound: CO[C@H]1C[C@@H]2CC[C@@H](C)[C@@](O)(O2)C(=O)C(=O)N2CCCC[C@H]2C(=O)O[C@H]([C@H](C)C[C@@H]2CC[C@H](n3cnnn3)[C@H](OC)C2)CC(=O)[C@H](C)/C=C(\C)[C@@H](O)[C@@H](OC)C(=O)[C@H](C)C[C@H](C)/C=C/C=C/C=C/1C [zotarolimus]
How it was run: as §1

[4] = compound: COc1cc(C(=O)O)ccc1NC(=O)[C@@H]1N[C@@H](CC(C)(C)C)[C@](C#N)(c2ccc(Cl)cc2F)[C@H]1c1cccc(Cl)c1F [idasanutlin]
How it was run: as §1

[5] = compound: COc1cc(Nc2ncc3c(n2)-c2ccc(Cl)cc2C(c2c(F)cccc2OC)=NC3)ccc1C(=O)O [alisertib]
How it was run: as §1

[6] = compound: COc1cc2nc(-c3cc(F)ccc3O)nc(N[C@@H]3CNC[C@H]3C(C)(C)O)c2cc1OC
How it was run: as §1

[7] = compound: COc1cc2ncnc(Nc3ccc(F)c(Cl)c3)c2cc1OCCCN1CCOCC1 [gefitinib]
How it was run: as §1

[8] = compound: COc1cccc2cc(-c3nc([C@H]4CC[C@H](C(=O)O)CC4)n4ncnc(N)c34)[nH]c12
How it was run: as §1

[9] = compound: CS(=O)(=O)CCNCc1ccc(-c2ccc3ncnc(Nc4ccc(OCc5cccc(F)c5)c(Cl)c4)c3c2)o1 [lapatinib]
How it was run: as §1

[10] = compound: CS(=O)(=O)N1CCN(Cc2cc3nc(-c4cccc5[nH]ncc45)nc(N4CCOCC4)c3s2)CC1 [pictilisib]
How it was run: as §1

UniProt Q9NTZ6, sequence (Q9NTZ6 whole entry, looked up): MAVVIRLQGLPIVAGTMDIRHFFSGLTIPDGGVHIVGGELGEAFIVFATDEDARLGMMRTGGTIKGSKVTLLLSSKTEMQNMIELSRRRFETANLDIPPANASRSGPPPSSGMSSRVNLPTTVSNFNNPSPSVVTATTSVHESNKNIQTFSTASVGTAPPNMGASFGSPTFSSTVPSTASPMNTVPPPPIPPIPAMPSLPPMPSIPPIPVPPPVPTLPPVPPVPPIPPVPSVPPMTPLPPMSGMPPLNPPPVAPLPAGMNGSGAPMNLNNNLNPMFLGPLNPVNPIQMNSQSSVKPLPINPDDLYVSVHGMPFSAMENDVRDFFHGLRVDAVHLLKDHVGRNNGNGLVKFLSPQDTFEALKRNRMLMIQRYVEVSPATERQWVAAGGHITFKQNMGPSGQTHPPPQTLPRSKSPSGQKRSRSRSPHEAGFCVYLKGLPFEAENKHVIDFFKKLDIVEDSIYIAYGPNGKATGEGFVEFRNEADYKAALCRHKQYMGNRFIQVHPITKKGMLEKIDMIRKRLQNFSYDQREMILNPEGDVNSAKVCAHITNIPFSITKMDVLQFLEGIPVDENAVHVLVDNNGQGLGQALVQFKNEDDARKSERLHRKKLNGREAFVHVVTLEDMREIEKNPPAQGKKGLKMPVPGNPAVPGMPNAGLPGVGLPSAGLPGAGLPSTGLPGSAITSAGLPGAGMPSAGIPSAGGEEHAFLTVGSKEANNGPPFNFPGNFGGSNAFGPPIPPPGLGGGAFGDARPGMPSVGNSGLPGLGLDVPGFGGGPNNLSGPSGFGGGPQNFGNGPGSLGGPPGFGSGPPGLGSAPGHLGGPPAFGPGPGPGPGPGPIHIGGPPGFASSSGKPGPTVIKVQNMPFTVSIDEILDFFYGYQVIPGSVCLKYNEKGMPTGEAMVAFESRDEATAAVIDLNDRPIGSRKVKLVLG
UniProt Q7L099, sequence (Q7L099 whole entry, looked up): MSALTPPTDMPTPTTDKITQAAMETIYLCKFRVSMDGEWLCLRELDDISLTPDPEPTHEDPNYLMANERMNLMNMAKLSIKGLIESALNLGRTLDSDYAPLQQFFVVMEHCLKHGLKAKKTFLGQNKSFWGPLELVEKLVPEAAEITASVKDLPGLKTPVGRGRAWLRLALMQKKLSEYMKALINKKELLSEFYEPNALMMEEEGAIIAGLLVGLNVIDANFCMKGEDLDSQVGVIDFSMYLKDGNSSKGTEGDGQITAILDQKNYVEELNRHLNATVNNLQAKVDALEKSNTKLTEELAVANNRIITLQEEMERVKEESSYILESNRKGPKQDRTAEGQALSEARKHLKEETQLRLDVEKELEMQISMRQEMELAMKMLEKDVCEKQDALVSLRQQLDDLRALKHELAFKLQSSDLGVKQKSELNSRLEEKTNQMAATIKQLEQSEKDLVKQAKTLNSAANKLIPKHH
UniProt Q8IZQ5, sequence (Q8IZQ5 whole entry, looked up): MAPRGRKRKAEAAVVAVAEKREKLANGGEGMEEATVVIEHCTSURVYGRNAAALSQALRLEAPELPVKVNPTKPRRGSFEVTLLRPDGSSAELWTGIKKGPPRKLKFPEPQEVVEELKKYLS
UniProt Q6NUM9, sequence (Q6NUM9 whole entry, looked up): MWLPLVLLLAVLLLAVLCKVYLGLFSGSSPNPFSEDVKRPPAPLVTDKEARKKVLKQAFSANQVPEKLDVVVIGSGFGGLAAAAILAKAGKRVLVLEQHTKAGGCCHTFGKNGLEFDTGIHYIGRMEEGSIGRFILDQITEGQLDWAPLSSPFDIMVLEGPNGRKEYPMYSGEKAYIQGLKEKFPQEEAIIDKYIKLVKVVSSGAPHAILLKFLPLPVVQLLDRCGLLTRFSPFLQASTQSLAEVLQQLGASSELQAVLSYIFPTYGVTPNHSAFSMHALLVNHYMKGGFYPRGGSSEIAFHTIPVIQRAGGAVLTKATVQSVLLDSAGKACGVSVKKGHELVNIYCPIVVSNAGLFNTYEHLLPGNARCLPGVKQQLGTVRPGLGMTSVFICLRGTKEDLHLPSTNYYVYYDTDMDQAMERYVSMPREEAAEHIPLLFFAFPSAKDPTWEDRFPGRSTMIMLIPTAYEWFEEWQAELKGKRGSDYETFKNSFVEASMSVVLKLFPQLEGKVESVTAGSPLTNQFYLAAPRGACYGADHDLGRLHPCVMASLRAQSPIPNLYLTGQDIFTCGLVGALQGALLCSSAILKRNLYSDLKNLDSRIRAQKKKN
UniProt P52306, sequence (P52306 whole entry, looked up): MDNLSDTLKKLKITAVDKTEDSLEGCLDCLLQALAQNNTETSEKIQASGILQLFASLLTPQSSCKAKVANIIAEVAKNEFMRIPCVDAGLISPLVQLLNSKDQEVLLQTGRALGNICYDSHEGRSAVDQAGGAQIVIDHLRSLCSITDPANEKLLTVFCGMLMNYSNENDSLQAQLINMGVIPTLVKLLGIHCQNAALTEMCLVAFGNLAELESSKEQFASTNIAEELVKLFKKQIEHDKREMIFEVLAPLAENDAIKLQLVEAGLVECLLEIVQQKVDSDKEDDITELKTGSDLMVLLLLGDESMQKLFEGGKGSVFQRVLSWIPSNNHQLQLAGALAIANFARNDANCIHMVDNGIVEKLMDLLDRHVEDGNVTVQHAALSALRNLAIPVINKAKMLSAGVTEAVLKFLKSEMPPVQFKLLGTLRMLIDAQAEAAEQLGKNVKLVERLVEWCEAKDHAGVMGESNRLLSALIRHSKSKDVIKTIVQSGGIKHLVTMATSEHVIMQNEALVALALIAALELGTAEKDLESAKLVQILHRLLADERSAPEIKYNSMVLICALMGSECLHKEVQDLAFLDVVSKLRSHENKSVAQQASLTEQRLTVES
UniProt P40938, sequence (P40938 whole entry, looked up): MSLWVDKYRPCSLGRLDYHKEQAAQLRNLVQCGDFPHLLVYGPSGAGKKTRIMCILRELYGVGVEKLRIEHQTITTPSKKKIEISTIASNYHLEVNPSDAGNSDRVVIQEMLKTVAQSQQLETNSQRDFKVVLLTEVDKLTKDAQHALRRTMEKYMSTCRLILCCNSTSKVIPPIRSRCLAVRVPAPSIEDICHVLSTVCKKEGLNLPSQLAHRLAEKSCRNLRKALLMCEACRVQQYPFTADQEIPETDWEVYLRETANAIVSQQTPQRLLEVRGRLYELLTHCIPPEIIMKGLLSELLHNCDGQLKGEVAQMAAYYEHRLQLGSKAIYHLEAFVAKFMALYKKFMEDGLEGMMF
UniProt O95470, sequence (O95470 whole entry, looked up): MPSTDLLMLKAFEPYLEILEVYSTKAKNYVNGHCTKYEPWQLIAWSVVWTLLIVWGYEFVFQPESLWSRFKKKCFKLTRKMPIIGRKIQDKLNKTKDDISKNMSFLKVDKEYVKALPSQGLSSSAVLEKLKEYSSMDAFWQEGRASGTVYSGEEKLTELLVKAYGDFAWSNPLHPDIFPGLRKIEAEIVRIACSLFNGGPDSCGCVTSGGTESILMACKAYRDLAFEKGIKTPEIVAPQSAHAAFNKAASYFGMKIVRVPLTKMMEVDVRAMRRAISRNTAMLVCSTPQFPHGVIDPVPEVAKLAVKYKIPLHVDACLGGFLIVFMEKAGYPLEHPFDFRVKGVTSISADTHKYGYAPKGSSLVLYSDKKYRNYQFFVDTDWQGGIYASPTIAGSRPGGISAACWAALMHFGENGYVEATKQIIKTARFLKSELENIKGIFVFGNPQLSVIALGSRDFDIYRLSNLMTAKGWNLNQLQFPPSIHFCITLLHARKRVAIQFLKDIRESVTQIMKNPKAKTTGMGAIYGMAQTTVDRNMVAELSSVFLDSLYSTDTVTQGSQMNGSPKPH
UniProt Q8NBN7, sequence (Q8NBN7 whole entry, looked up): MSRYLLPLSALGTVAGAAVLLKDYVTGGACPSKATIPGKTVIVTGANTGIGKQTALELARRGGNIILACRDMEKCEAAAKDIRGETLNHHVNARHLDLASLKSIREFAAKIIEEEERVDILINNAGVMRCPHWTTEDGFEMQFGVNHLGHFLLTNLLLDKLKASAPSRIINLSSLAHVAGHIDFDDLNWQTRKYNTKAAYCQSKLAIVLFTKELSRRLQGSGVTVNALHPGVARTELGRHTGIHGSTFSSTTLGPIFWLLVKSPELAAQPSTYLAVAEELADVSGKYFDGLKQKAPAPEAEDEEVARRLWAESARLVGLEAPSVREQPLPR
UniProt Q9BUV8, sequence (Q9BUV8 whole entry, looked up): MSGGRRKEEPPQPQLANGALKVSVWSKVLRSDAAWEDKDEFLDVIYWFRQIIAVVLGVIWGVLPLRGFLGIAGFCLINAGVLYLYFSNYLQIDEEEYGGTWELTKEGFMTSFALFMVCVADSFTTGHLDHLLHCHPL
UniProt Q5VZM2, sequence (Q5VZM2 whole entry, looked up): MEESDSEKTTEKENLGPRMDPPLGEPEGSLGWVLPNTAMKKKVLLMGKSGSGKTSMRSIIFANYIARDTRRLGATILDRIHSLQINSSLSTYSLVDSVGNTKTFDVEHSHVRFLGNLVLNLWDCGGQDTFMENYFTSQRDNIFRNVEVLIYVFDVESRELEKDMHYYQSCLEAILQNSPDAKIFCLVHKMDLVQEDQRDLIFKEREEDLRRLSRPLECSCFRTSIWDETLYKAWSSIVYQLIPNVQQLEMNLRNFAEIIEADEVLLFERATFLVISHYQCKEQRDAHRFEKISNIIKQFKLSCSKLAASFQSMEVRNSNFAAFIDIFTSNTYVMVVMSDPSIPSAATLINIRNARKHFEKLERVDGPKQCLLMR
UniProt Q7L4I2, sequence (Q7L4I2 whole entry, looked up): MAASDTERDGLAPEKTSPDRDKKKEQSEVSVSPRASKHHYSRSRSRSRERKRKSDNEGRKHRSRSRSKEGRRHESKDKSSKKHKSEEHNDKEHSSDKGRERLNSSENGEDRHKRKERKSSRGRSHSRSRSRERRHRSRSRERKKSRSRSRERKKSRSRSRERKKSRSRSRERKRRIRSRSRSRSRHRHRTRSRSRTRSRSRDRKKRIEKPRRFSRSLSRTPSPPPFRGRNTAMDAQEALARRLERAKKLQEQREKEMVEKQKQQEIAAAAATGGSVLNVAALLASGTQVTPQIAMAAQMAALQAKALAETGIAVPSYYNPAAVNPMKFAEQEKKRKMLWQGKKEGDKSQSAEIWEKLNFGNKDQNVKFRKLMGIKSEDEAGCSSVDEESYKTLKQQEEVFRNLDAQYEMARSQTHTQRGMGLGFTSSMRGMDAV

Row | Target | log2 fold change [1] | log2 fold change [2] | log2 fold change [3] | log2 fold change [4] | log2 fold change [5] | log2 fold change [6] | log2 fold change [7] | log2 fold change [8] | log2 fold change [9] | log2 fold change [10]
1 | SLC1A5 (UniProt Q15758) | -0.048 | 0.071 | -0.052 | 0.031 | -0.126 | 0.058 | 0.023 | 0.095 | -0.01 | 0.024
2 | RDH13 (UniProt Q8NBN7) | 0.056 | -0.135 | 0.072 | -0.019 | -0.005 | -0.064 | 0.018 | 0.084 | 0 | 0.042
3 | RAP1GDS1 isoform 5 (UniProt P52306) | -0.026 | -0.019 | 0.022 | -0.023 | -0.041 | -0.025 | 0.066 | -0.072 | 0.091 | 0.015
4 | RETSAT (UniProt Q6NUM9) | 0.051 | 0.109 | 0.094 | -0.077 | 0.067 | 0.064 | 0.052 | -0.093 | 0.192 | 0.074
5 | RNASET2 (UniProt O00584) | 0.012 | -0.155 | -0.013 | -0.021 | -0.046 | -0.097 | -0.081 | 0.035 | -0.028 | 0.024
6 | RBBP6 (UniProt Q7Z6E9) | 0.101 | 0.468 (active) | -0.052 | 0.089 | 0.044 | -0.099 | -0.02 | 0.146 | 0.101 | 0.016
7 | SCAF11 (UniProt Q99590) | 0.365 | 0.141 | -0.029 | 0.054 | -0.1 | -0.028 | -0.013 | -0.071 | 0.156 | -0.382
8 | RSRC2 (UniProt Q7L4I2) | 0.033 | 0.066 | -0.002 | 0.048 | -0.102 | 0.034 | 0.005 | 0.022 | -0.021 | 0.011
9 | RRAGB (UniProt Q5VZM2) | -0.018 | -0.059 | -0.086 | -0.026 | -0.054 | -0.078 | -0.003 | 0.053 | 0.042 | 0.052
10 | RPS16 (UniProt P62249) | -0.117 | 0.092 | 0.025 | 0.093 | -0.167 | -0.027 | -0.014 | -0.199 | 0.046 | -0.162
11 | RAB5IF isoform 5 (UniProt Q9BUV8) | 0.429 (active) | -0.243 | -0.074 | -0.015 | -0.081 | -0.021 | 0.018 | 0.002 | 0.006 | 0.006
12 | RRP9 (UniProt O43818) | -0.011 | 0.143 | -0.059 | 0.171 | -0.14 | -0.061 | 0.027 | 0.047 | 0.037 | -0.04
13 | REL (UniProt Q04864) | -0.006 | 0.051 | 0.004 | 0.033 | 0.068 | 0.062 | 0.148 | -0.086 | -0.031 | -0.243
14 | RAB9A (UniProt P51151) | 0.022 | -0.074 | 0.024 | -0.026 | -0.021 | 0.008 | 0.015 | 0.067 | -0.026 | -0.011
15 | RNPEP (UniProt Q9H4A4) | 0.008 | -0.083 | 0.044 | -0.02 | -0.018 | -0.009 | -0.023 | 0 | 0.043 | 0.008
16 | RFC3 (UniProt P40938) | 0.125 | -0.046 | -0.026 | -0.088 | -0.021 | -0.042 | 0.008 | 0.024 | 0.037 | 0.035
17 | RPS21 (UniProt P63220) | -0.033 | 0.086 | -0.021 | 0.031 | -0.069 | 0.04 | 0.002 | -0.022 | -0.027 | -0.01
18 | RBM12 (UniProt Q9NTZ6) | 0.112 | -0.033 | 0.021 | -0.039 | 0.023 | -0.014 | 0.032 | 0.023 | -0.012 | -0.019
19 | RUFY3 isoform 3 (UniProt Q7L099) | -0.06 | 0.053 | 0.003 | -0.108 | 0.155 | 0.045 | 0.08 | -0.122 | -0.01 | 0.018
20 | RBM8A (UniProt Q9Y5S9) | -0.061 | 0.028 | -0.018 | -0.01 | -0.024 | 0.094 | 0.038 | -0.029 | -0.028 | -0.013
21 | SELENOH (UniProt Q8IZQ5) | 0.204 | -0.077 | 0.035 | 0.02 | -0.27 | -0.114 | -0.028 | -0.038 | 0.08 | -0.074
22 | RBM26 isoform 2 (UniProt Q5T8P6) | 0.086 | -0.071 | 0.03 | -0.025 | 0.093 | -0.045 | 0.064 | 0.009 | 0.034 | 0.059
23 | RPS18 (UniProt P62269) | -0.157 | 0.118 | 0.012 | 0.046 | -0.015 | -0.021 | -0.013 | -0.109 | 0.065 | -0.107
24 | RAD50 isoform 2 (UniProt Q92878) | -0.002 | 0.008 | 0.036 | -0.016 | 0 | 0.002 | 0.031 | 0.007 | -0.002 | 0.02
25 | RAC3 (UniProt P60763) | 0.025 | 0.031 | 0.125 | 0.017 | -0.038 | -0.067 | 0.017 | 0.026 | 0.061 | 0.071
26 | RPS3 (UniProt P23396) | -0.093 | 0.102 | -0.023 | 0.055 | -0.05 | -0.027 | -0.056 | -0.149 | 0.053 | -0.059
27 | RPS19 (UniProt P39019) | 0 | 0.102 | -0.015 | 0.113 | -0.114 | -0.024 | -0.049 | -0.12 | 0.059 | -0.137
28 | RSF1 (UniProt Q96T23) | 0.267 | -0.078 | 0.023 | -0.147 | -0.067 | -0.018 | 0.037 | -0.17 | 0.004 | 0.114
29 | SGPL1 (UniProt O95470) | -0.064 | 0.107 | -0.011 | 0.051 | -0.046 | 0.012 | 0.001 | -0.115 | 0.04 | -0.013
30 | RBM6 (UniProt P78332) | 0.044 | -0.067 | 0.064 | 0.101 | -0.431 | -0.02 | -0.007 | 0.005 | 0.121 | -0.044
